Each structure is given as a SMILES string. Activity calls are given as the source filed them. Where a call stands in place of a potency, no number is given. Calls come from the whole dose curve.
Potency is the fitted concentration of half-maximal effect.

The assay can be described thus: qHTS assay to identify small molecule agonists of the sonic hedgehog signaling (Shh) pathway (AID 1259368).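 For activity change: NIH/3T3-derived 3T3Gli1-Luc cells carrying a stable Gli1-driven firefly luciferase reporter.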 Note: nearly all actives have a fitted effect of over 15% in size. The conditions noted are these: NIH/3T3 Gli1-Luc reporter, luciferase, 24 h; series mostly up to 92.4 µM. The source says:
National Center for Advancing Translational Sciences [NCATS]
NIH Chemical Genomics Center [NCGC]
U.S. Environmental Protection Agency [EPA]
National Institutes of Environmental Health Sciences [NIEHS]
National Toxicology Program [NTP]
The sonic hedgehog (Shh) pathway is essential for normal embryonic development. Dysregulation of the Shh pathway can cause severe developmental defects in organs. Therefore chemicals that interfere with the pathway are potential developmental toxicants. A cell line designated 3T3Gli1-Luc (DMB/OARSA/CFSAN/FDA, Laurel, MD), a NIH/3T3 derived clone containing stably integrated Gli1-Luc reporter is used to detect chemical interference of the Shh pathway, by changes in the expression of the firefly Luc gene under the control of the Gli1 transcriptional response element. This cell line was used to screen Tox21 libraries for identifying and prioritizing the potential developmental toxicants that interfere Shh pathway.
3T3 Gli1-Luc cells were dispensed at 2,000 per well in 5uL of culture medium into white solid bottom 1536-well plates (Greiner Bio-One, Monroe, NC) using a Multidrop Combi (Thermo Scientific, Waltham, MA) dispenser. The assay plates were incubated at 37 C and 5% CO2 for 4hr, and then 23nL of compounds dissolved in DMSO and positive control were transferred using a Pintool station (Wako, San Diego, CA). The assay plates were incubated at 37C and 5% CO2 for 24hr. For luciferase read, 4uL of Amplite Luciferase reporter gene assay reagent (AAT Bioquest, Inc. Sunnyvale, CA) was added to each well of the assay plates using Flying Reagent Dispenser (FRD, Aurora Discovery, San Diego, CA) and incubated at room temperature for 30min. The luminescence signal was measured using a ViewLux plate reader (Perkin Elmer, Shelton, CT).
On to `CCCCNP(N)(N)=S`, for which the Potency result was “inactive”.
For `CC(C)N(C(=O)COc1nnc(C(F)(F)F)s1)c1ccc(F)cc1`, the Potency entry is “inactive”.
The same measure, in the same setting: in the case of `CC1Sc2c(C(=O)O)c(=O)c3cc(F)c(N4CCNCC4)cc3n21` (stereo not given) it was “inactive”; in that of `O=[N+]([O-])c1cc(C(F)(F)F)cc([N+](=O)[O-])c1Cl`, “inactive”; in that of `CC(Cl)Cl`, “inactive”.
With `CCOC(=O)[C@]1(c2ccccc2)Oc2ccccc2[C@@H]1N`, the Potency result is “inactive”.
Same read-out and setting: the result for `N#CCC#N` reads “inactive”; that for `S=C=NCc1ccccc1`, “inactive”.
For the compound `O=Cc1ccc(Cl)cc1Cl`, the Potency entry is “inactive”.
Turning to `CCOP(O)OCC`, the Potency result was “inactive”.
`ClP(Cl)(Cl)(Cl)Cl`: the Potency entry was “inactive”.
As to `CCOS(C)(=O)=O`, the Potency result is “inactive”.
With `Cl/C=C\C[N+]12CN3CN(CN(C3)C1)C2`, the Potency entry is “inactive”.
On to `C=CCOC(C)=O`, for which the Potency entry was “inactive”.
In the case of `CN1[C@@H]2CC[C@H]1CC(OC(=O)c1cc(Cl)cc(Cl)c1)C2` (stereo not given in full), the Potency entry is “inactive”.
The same measure, in the same setting: in the case of `C[C@@H]1CC[C@H]2[C@@H](C)C(=O)O[C@@H]3O[C@@]4(C)CC[C@@H]1[C@]32OO4` it was “inactive”; in that of `O=C(O)COc1ccc(Cl)cc1`, “inactive”.
Still for that read-out and setting: in the case of `CN(C)c1ccc(N(C)C)cc1` it was 24.4 µM (active); in that of `CC(=O)NC1CCSC1=O` (stereo not given), “inactive”; in that of `CC(C)(Cl)[N+](=O)[O-]`, “inactive”.
`COP(=O)(OC)O/C(=C/Cl)c1cc(Cl)c(Cl)cc1Cl`: the Potency result was “inactive”.
With `CNC(C)Cc1ccccc1OC` (stereo not given), the Potency entry is “inactive”.
Take `CC(C)N(CCC(C(N)=O)(c1ccccc1)c1ccccn1)C(C)C` (stereo not given): the Potency entry is “inactive”.
For the compound `BrCC(Br)C1CCC(Br)C(Br)C1` (stereo not given), the Potency entry was “inactive”.
With `O=C(C(Cl)(Cl)Cl)C(Cl)(Cl)Cl`, the Potency result is “inactive”.
`Cn1sc(Cl)cc1=O`: the Potency entry is “inactive”.
With `C[C@H]1CNCCc2ccc(Cl)cc21`, the Potency result is “inactive”.
On the same count and under the same terms, in the case of `Nc1nc(N)nc(N)n1` it was “inactive”; in that of `CS/C(C)=N/OC(=O)N(C)SN(C)C(=O)O/N=C(\C)SC`, “inactive”.
In the case of `Clc1ccc(C(OCCN2CCCCC2)c2ccccc2)cc1` (stereo not given), the Potency entry was “inactive”.
Consider `C=CCC1([C@H](C)CCC)C(=O)NC(=O)NC1=O`, for which the Potency entry is “inactive”.
As to `CC(C)=CCOc1c2occc2cc2ccc(=O)oc12`, the Potency result is “inactive”.
For the compound `CCOP(=S)(OCC)SCSCC`, the Potency result is “inactive”.
With `COc1ccc(-c2ccccc2)cc1NNC(=O)OC(C)C`, the Potency result is “inactive”.
For the compound `COc1cc(Cl)c(OC)cc1Cl`, the Potency result was “inactive”.
Consider `CC(C)(C)C(O)C(Oc1ccc(Cl)cc1)n1cncn1` (stereo not given), for which the Potency result is “inactive”.
Consider `Cl/C=C\Cl`, for which the Potency result was “inactive”.
Same read-out and setting: in the case of `O=C1C(Cl)C(CCl)CN1c1cccc(C(F)(F)F)c1` (stereo not given) it was “inactive”.
Consider `CO[C@@H]1[C@H](OC(=O)NC(=O)CCl)CC[C@]2(CO2)[C@H]1[C@@]1(C)O[C@@H]1CC=C(C)C`, for which the activity change is -3.77% [at 18.9 µM, hits give high values] (inactive).
With `O=C(O)C(F)(F)C(F)(F)C(F)(F)C(F)(F)C(F)(F)C(F)(F)C(F)(F)C(F)(F)C(F)(F)F`, the Potency entry is “inactive”.

For the origin of these results see PubChem BioAssay (Tox21).
